# Assay results reported in publication PMC11062922 (Nature Chemical Biology, 2023).
# Where two headings read alike, the source gives them in different places.
# What was measured:
# [1] = tested on: AAK1; design: species or system human, MV4-11 + K-562 + COLO205 + SK-N-BE2 + OVCAR-8; conditions: read-out: apparent Kd, compound concentrations: 100 nM and 1000 nM (sheet 'Samples'), n = 1
# [2] = tested on: BMP2K; design: species or system human, MV4-11 + K-562 + COLO205 + SK-N-BE2 + OVCAR-8; conditions: read-out: apparent Kd, compound concentrations: 100 nM and 1000 nM (sheet 'Samples'), n = 1
# [3] = tested on: CSNK2A1;CSNK2A3; design: species or system human, MV4-11 + K-562 + COLO205 + SK-N-BE2 + OVCAR-8; conditions: read-out: apparent Kd, compound concentrations: 100 nM and 1000 nM (sheet 'Samples'), n = 1
# [4] = tested on: CSNK2A2; design: species or system human, MV4-11 + K-562 + COLO205 + SK-N-BE2 + OVCAR-8; conditions: read-out: apparent Kd; compound concentrations: 100 nM and 1000 nM (sheet 'Samples'), CATDS: 2.19439033786193E-2; n = 1
# [5] = tested on: FLT3; design: species or system human, MV4-11 + K-562 + COLO205 + SK-N-BE2 + OVCAR-8; conditions: read-out: apparent Kd, compound concentrations: 100 nM and 1000 nM (sheet 'Samples'), n = 1
# [6] = tested on: FLT4; design: species or system human, MV4-11 + K-562 + COLO205 + SK-N-BE2 + OVCAR-8; conditions: read-out: apparent Kd, compound concentrations: 100 nM and 1000 nM (sheet 'Samples'), n = 1
# [7] = tested on: GAK; design: species or system human, MV4-11 + K-562 + COLO205 + SK-N-BE2 + OVCAR-8; conditions: read-out: apparent Kd, compound concentrations: 100 nM and 1000 nM (sheet 'Samples'), n = 1
# [8] = tested on: GSK3A; design: species or system human, MV4-11 + K-562 + COLO205 + SK-N-BE2 + OVCAR-8; conditions: read-out: apparent Kd, compound concentrations: 100 nM and 1000 nM (sheet 'Samples'), n = 1
# [9] = tested on: GSK3B; design: species or system human, MV4-11 + K-562 + COLO205 + SK-N-BE2 + OVCAR-8; conditions: read-out: apparent Kd, compound concentrations: 100 nM and 1000 nM (sheet 'Samples'), n = 1
# [10] = tested on: PAK4; design: species or system human, MV4-11 + K-562 + COLO205 + SK-N-BE2 + OVCAR-8; conditions: read-out: apparent Kd, compound concentrations: 100 nM and 1000 nM (sheet 'Samples'), n = 1
# [11] = molecular target: Q6ZSR9 (human, UniProt Q6ZSR9); design: species or system MV4-11 + K-562 + COLO205 + SK-N-BE2 + OVCAR-8; conditions: read-out: apparent Kd, compound concentrations: 100 nM and 1000 nM (sheet 'Samples'), n = 1
# Sequence of Q6ZSR9 (Q6ZSR9 whole entry, looked up): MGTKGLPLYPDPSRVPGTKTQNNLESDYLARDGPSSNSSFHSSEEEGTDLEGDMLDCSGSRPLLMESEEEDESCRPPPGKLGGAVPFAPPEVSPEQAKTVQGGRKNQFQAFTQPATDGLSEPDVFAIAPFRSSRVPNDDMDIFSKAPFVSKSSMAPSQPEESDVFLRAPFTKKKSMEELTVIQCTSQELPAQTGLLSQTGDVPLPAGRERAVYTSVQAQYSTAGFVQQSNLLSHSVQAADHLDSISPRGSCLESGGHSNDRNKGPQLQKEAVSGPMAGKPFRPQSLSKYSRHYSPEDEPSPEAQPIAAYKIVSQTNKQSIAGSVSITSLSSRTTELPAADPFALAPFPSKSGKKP
# [12] = tested on: CLK1; design: species or system human, MV4-11 + K-562 + COLO205 + SK-N-BE2 + OVCAR-8; conditions: read-out: apparent Kd; compound concentrations: 100 nM and 1000 nM (sheet 'Samples'), CATDS: 4.6708282192626498E-3; n = 1
# [13] = tested on: CLK4; design: species or system human, MV4-11 + K-562 + COLO205 + SK-N-BE2 + OVCAR-8; conditions: read-out: apparent Kd; compound concentrations: 100 nM and 1000 nM (sheet 'Samples'), CATDS: 3.9570541670233801E-3; n = 1
# [14] = tested on: DYRK1A; design: species or system human, MV4-11 + K-562 + COLO205 + SK-N-BE2 + OVCAR-8; conditions: read-out: apparent Kd; compound concentrations: 100 nM and 1000 nM (sheet 'Samples'), CATDS: 3.77369052298554E-3; n = 1
# [15] = tested on: MELK; design: species or system human, MV4-11 + K-562 + COLO205 + SK-N-BE2 + OVCAR-8; conditions: read-out: apparent Kd; compound concentrations: 100 nM and 1000 nM (sheet 'Samples'), CATDS: 3.6400689102280299E-3; n = 1
# [16] = tested on: MYLK3; design: species or system human, MV4-11 + K-562 + COLO205 + SK-N-BE2 + OVCAR-8; conditions: read-out: apparent Kd; compound concentrations: 100 nM and 1000 nM (sheet 'Samples'), CATDS: 3.9686163384318402E-3; n = 1
# [17] = tested on: NUAK1; design: species or system human, MV4-11 + K-562 + COLO205 + SK-N-BE2 + OVCAR-8; conditions: read-out: apparent Kd; compound concentrations: 100 nM and 1000 nM (sheet 'Samples'), CATDS: 3.5163912979630598E-3; n = 1
# [18] = tested on: PRKD2; design: species or system human, MV4-11 + K-562 + COLO205 + SK-N-BE2 + OVCAR-8; conditions: read-out: apparent Kd, n = 1
# [19] = tested on: RET; design: species or system human, MV4-11 + K-562 + COLO205 + SK-N-BE2 + OVCAR-8; conditions: read-out: apparent Kd, compound concentrations: 100 nM and 1000 nM (sheet 'Samples'), n = 1
# [20] = tested on: CDKL5; design: species or system human, MV4-11 + K-562 + COLO205 + SK-N-BE2 + OVCAR-8; conditions: read-out: apparent Kd; compound concentrations:100 nM and 1000 nM (sheet 'Samples'); n = 1
smiles,measurement,setting,value
CN(c1ccc(NC(=O)N2CCN(CCCN3CCOCC3)CC2)cc1)c1ccnc(Nc2ccc(CS(C)(=O)=O)cc2)n1.Cl [GW830899A],potency estimated from few doses,[1]; CATDS: 3.8742372830354199E-2,0.411 µM
same,potency estimated from few doses,[2]; CATDS: 2.31268992433276E-2,1.07 µM
same,potency estimated from few doses,[3]; CATDS: 1.98938138742078E-2,1.55 µM
same,potency estimated from few doses,[4],1.21 µM
same,potency estimated from few doses,[5]; CATDS: 9.7213478094733505E-2,0.119 µM
same,potency estimated from few doses,[6]; CATDS: 1.9888583471378E-2,1.55 µM
same,potency estimated from few doses,[7]; CATDS: 3.3242042513279398E-2,0.528 µM
same,potency estimated from few doses,[8]; CATDS: 3.3329188882870099E-2,0.525 µM
same,potency estimated from few doses,[9]; CATDS: 2.6554458888549098E-2,0.796 µM
same,potency estimated from few doses,[10]; CATDS: 2.0205846564267299E-2,1.49 µM
same,potency estimated from few doses,[11]; CATDS: 2.6002877269984698E-2,0.831 µM
Cn1ncc2c(N)ncnc21 [SKF-18267],potency estimated from few doses,[1]; CATDS: 4.0309487407882601E-3,1.31 µM
same,potency estimated from few doses,[2]; CATDS: 3.9456431934801499E-3,1.38 µM
same,potency estimated from few doses,[12],0.936 µM
same,potency estimated from few doses,[13],1.37 µM
same,potency estimated from few doses,[3]; CATDS: 3.9180257487408596E-3,1.41 µM
same,potency estimated from few doses,[14],1.56 µM
same,potency estimated from few doses,[5]; CATDS: 6.0970372773572496E-3,0.564 µM
same,potency estimated from few doses,[6]; CATDS: 3.68265662419527E-3,1.67 µM
same,potency estimated from few doses,[7]; CATDS: 4.6125077933925696E-3,0.961 µM
same,potency estimated from few doses,[8]; CATDS: 6.4966954074714102E-3,0.507 µM
same,potency estimated from few doses,[9]; CATDS: 6.1120630546354802E-3,0.562 µM
same,potency estimated from few doses,[15],1.72 µM
same,potency estimated from few doses,[16],1.36 µM
same,potency estimated from few doses,[17],1.91 µM
same,potency estimated from few doses,[10]; CATDS: 4.003241038036E-3,1.33 µM
same,potency estimated from few doses,"[18]; compound concentrations: 100 nM and 1000 nM (sheet 'Samples'), CATDS: 4.0514258518823199E-3",1.29 µM
same,potency estimated from few doses,[19]; CATDS: 4.7446456770992903E-3,0.906 µM
COc1cccc2c(-c3ccncc3)c(-c3ccc(F)cc3)nn12 [GW468513X],potency estimated from few doses,[7]; CATDS: 4.7773336245273197E-2,0.615 µM
CCn1c(-c2nonc2N)nc2c(-c3ccccc3)ncc(OCCCN)c21.CCn1c(-c2nonc2N)nc2c(-c3ccccc3)ncc(OCCCN)c21.O=C(O)C(F)(F)F.O=C(O)C(F)(F)F [GSK260205A],potency estimated from few doses,[7]; CATDS: 2.96050281932086E-2,1.38 µM
same,potency estimated from few doses,"[18]; compound concentrations: 100 nM and 1000 nM (sheet 'Samples'), CATDS: 3.1729313210787799E-2",1.07 µM
same,potency estimated from few doses,[19]; CATDS: 8.7615337764420001E-2,0.0997 µM
Fc1ccc(-c2c(-c3ccncc3)[nH]c3cccnc23)cc1 [RO1153853-000],potency estimated from few doses,"[18]; compound concentrations: 100 nM and 1000 nM (sheet 'Samples'), CATDS: 5.7434995830704397E-2",1.02 µM
CCn1c(-c2nonc2N)nc2c(C#CC(C)(C)O)nc(CN3CCCC3)cc21 [GSK1000163A],potency estimated from few doses,[11]; CATDS: 0.15882546471257,2.13 µM
O=C1NC(=O)C(N2CCc3ccccc32)=C1c1ccccc1Cl [SB-373598],potency estimated from few doses,[20],1.39 µM
same,potency estimated from few doses,[18]; compound concentrations:100 nM and 1000 nM (sheet 'Samples'),1.92 µM
